Assay [1] is described as follows: binders of probe aFSTL3 on microarray, primary screen, stem cell growth factor project, biochemical, small-molecule microarray, fluorescence 635/667 (AID 1064).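 Also: measures binding of the biotinylated anti-FSTL3 antibody to printed compounds.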 As to conditions: higher = more signal.
Assay [2] can be described thus: binders from COS7 lysate, DM2A8 probe, primary screen, torsin A project, cell lysate, small-molecule microarray, fluorescence 635/667 (AID 1065). To be noted: higher = more signal, COS7 lysate expressing mutant human TOR1A.
The nature of assay [3]: binders of probe aFGF2 on microarray, primary screen, stem cell growth factor project, biochemical, small-molecule microarray, fluorescence 635/667 (AID 1067).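 Also: measures binding of biotinylated aFGF2 protein to printed compounds on slides; z-score merges feature fluorescence and signal-to-noise across triplicate slides.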 To be noted: higher = more signal.
Assay [4] can be described thus: binders of probe aFGF10 on microarray, primary screen, stem cell growth factor project, biochemical, small-molecule microarray, fluorescence 635/667 (AID 1071).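 Also: score merges 667 nm spot intensity and signal to noise from triplicate slides.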 To be noted: higher = more signal.
For assay [5], the target named is Neurogenic locus notch homolog protein 2 (Homo sapiens) (UniProt Q04721). In words: Notch2 binders on small-molecule microarrays, primary screen, biochemical, small-molecule microarray, 635 nm fluorescence, stem cell growth factors (AID 1073). To be noted: Notch2 binding, higher = more signal.
Sequence of Neurogenic locus notch homolog protein 2 (Homo sapiens) (Q04721 whole entry, looked up, canonical isoform): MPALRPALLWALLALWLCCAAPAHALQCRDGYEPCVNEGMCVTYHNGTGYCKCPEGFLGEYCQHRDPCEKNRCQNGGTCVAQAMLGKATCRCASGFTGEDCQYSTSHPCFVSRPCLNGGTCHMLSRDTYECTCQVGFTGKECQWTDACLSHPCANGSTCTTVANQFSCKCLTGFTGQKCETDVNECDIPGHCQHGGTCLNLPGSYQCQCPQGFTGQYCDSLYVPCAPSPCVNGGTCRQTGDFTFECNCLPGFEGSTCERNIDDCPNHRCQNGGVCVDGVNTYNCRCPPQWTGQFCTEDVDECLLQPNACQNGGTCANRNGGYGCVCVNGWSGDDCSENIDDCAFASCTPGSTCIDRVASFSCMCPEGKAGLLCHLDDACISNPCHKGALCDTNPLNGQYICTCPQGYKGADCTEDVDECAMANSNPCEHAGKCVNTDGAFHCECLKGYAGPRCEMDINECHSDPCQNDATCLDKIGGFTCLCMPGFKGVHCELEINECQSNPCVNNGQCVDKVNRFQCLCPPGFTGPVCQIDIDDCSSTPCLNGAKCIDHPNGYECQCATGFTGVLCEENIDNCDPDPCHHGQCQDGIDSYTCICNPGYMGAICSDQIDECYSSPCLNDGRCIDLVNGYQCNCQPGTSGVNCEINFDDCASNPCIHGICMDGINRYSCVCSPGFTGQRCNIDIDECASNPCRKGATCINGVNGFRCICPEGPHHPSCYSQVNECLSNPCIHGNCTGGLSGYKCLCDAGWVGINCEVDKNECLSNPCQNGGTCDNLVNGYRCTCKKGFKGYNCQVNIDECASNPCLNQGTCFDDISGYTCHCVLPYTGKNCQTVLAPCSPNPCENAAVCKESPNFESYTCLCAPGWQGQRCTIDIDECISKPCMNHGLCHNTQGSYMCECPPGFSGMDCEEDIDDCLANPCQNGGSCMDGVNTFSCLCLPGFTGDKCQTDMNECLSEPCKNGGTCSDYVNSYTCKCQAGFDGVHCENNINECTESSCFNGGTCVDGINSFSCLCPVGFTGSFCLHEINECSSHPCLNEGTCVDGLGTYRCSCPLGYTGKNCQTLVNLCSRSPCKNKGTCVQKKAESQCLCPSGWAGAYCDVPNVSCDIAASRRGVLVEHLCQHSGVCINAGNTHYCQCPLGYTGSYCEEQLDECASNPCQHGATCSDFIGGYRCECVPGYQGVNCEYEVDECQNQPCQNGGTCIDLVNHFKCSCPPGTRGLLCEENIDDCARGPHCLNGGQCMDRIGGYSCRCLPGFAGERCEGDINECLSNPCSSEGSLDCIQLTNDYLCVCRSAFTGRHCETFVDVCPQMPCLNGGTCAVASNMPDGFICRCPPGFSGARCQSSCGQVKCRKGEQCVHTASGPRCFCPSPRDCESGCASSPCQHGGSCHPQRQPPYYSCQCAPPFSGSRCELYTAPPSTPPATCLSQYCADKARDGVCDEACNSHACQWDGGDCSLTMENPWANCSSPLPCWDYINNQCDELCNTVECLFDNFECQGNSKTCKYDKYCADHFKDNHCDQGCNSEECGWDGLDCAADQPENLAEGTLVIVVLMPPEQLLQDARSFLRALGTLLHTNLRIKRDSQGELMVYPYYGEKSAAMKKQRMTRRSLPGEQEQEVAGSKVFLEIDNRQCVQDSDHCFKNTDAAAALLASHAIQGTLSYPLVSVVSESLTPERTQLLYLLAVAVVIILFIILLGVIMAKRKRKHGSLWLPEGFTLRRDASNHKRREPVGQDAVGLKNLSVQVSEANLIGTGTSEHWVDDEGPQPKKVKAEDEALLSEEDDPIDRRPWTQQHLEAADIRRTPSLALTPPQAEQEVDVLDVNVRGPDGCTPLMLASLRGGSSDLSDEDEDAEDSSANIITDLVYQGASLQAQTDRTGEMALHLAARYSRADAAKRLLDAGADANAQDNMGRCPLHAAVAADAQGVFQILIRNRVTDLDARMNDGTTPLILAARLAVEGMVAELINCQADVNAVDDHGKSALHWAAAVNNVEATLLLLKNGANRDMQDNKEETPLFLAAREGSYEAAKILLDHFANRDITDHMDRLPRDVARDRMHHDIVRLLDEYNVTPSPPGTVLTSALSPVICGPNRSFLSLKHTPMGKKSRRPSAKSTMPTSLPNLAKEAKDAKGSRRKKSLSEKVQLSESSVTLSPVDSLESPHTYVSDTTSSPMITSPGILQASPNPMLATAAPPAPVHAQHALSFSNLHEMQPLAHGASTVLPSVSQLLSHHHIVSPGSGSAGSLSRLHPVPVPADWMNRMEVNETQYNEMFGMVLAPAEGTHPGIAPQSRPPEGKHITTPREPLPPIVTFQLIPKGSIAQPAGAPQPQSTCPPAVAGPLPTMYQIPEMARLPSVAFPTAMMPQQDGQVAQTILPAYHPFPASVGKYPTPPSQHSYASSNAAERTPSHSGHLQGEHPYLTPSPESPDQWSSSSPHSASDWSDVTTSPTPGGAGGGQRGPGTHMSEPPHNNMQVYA
Assay [6] deals with Pro-neuregulin-1, membrane-bound isoform (Homo sapiens) (UniProt Q02297). The experiment in a line: NRG1 binders on small-molecule microarrays, primary screen, psychiatric disease protein project, biochemical, small-molecule microarray, fluorescence 635/667 (AID 1075).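 Also: score combines 667 nm spot fluorescence with signal to noise.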 As to conditions: NRG1 binding, 635 nm fluorescence, higher = more signal.
Sequence of Pro-neuregulin-1, membrane-bound isoform (Homo sapiens) (Q02297 whole entry, looked up, the tested form may be a part, canonical isoform): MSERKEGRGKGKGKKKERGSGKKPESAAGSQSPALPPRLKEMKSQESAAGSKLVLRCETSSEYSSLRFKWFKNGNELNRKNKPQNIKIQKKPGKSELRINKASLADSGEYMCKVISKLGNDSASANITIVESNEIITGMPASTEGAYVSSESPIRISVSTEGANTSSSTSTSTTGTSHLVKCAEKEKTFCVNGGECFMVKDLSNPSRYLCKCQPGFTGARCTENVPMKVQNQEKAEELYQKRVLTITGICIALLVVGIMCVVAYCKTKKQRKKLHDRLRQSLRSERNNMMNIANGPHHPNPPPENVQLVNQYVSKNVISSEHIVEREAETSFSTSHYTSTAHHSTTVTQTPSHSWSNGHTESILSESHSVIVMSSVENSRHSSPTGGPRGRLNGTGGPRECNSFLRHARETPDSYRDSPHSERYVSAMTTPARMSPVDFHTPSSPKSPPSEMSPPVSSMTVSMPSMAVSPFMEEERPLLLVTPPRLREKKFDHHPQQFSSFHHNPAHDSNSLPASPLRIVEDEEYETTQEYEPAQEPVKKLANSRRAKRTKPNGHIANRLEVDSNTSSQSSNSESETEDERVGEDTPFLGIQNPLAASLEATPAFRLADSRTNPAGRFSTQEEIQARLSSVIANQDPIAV
The subject of assay [7] is Neuregulin-1 EGF-like domain. The experiment in a line: binders of neuregulin-1 EGF-like domain, primary screen, biochemical, small-molecule microarray, 635 nm fluorescence (AID 1081).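 Also: binding of the protein to compounds printed on small-molecule microarray slides.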 To be noted: small-molecule microarray binding, higher = more signal.
Assay [8] is described as follows: FRG1 promoter luciferase signal modulators, primary screen, FRG1 inhibition for FSHD, cell-based, C2C12 myotubes, firefly/Renilla luciferase, luminescence (AID 1084). To be noted: higher = more signal, called active from +8 up or from −8 down.
A short description of assay [9]: binders of probe aFST on microarray, primary screen, stem cell growth factor project, biochemical, small-molecule microarray, fluorescence 635/667 (AID 1086).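 Also: score merges 667 nm fluorescence with signal-to-noise of each printed compound spot.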 As to conditions: higher = more signal.
The nature of assay [10]: binders of probe aHhip on microarray, primary screen, stem cell growth factor project, biochemical, small-molecule microarray, fluorescence 635/667 (AID 1087).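 Also: score merges spot fluorescence at 667nm with spot signal to noise ratio.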 As to conditions: higher = more signal.
In assay [11] the test system is PRMT1 (protein arginine N-methyltransferase 1). The experiment in a line: PRMT1 binders on small-molecule microarrays, primary screen, biochemical, small-molecule microarray, 635 nm fluorescence (AID 1088).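 Also: binding of Prmt1 protein to compounds spotted on small-molecule microarray slides.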 As to conditions: small-molecule microarray binding, higher = more signal.
Assay [12] in a line: yeast growth modulation, basal conditions, primary screen, YJM789 clinical isolate, OD600, 24 h (AID 1089).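 Also: growth of clinical yeast isolate S. cerevisiae YJM 789 seeded 1000 cells per well; test concentration not given here.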 As to conditions: S. cerevisiae YJM789 growth, higher = more signal, called active from +8 up or from −8 down.
Assay [13] is described as follows: fission yeast growth modulation, primary screen, strain 972, OD600, 24 h, no modulator (AID 1090).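 Also: basal condition with compound alone and no growth modifier present; test concentration not given here.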 To be noted: S. pombe 972 growth, higher = more signal, called active from +8 up or from −8 down.
Assay [14] in a line: S. cerevisiae growth modulation with rapamycin, primary screen, strain BY4716, OD600, 96 h (AID 1091). Also: test concentration not given here. As to conditions: higher = more signal, called active from +8 up or from −8 down.
Assay [15] addresses Torsin-1A-interacting protein 2 (Homo sapiens) (UniProt Q8NFQ8). In words: LULL1 binders on small-molecule microarray, primary screen, cell lysate, human LULL1 lysate, 635/667 nm fluorescence (AID 1092).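 Also: probe is lysate of COS7 cells overexpressing human LULL1; score merges per-feature 667 nm fluorescence with signal-to-noise.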 To be noted: hLULL1 lysate binding, 635 nm fluorescence, higher = more signal.
Assay [16] is described as follows: E. coli growth modulation, two-sided OD650, primary screen, E. coli filamentation project, strain DRC41, 24 h (AID 1093).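 Also: MC1000 strain lacking acrAB efflux and sulA so SOS filamentation is blocked; test concentration not given here.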 As to conditions: OD650, 24 h, higher = more signal, called active from +8 up or from −8 down.
A short description of assay [17]: small-molecule microarray binders of probe aLefty2, primary screen, biochemical, biotinylated probe, 635/667 nm fluorescence (AID 1094).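 Also: score merges spot fluorescence near 667 nm with spot signal-to-noise ratio.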 As to conditions: higher = more signal.
In assay [18] the test system is Noggin (protein binding on small-molecule microarray). In words: Noggin binders on small-molecule microarray, primary screen, biochemical, 635/667 nm fluorescence (AID 1095).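 Also: score merges 667 nm feature fluorescence with signal to noise over triplicate slides.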 As to conditions: 635 nm fluorescence, higher = more signal.
Assay [19] has as its target Neurogenic locus notch homolog protein 3 (Homo sapiens) (UniProt Q9UM47). The experiment in a line: NOTCH3 binders on small-molecule microarray, primary screen, biochemical, 635/667 nm fluorescence (AID 1096). To be noted: NOTCH3 binding, 635 nm fluorescence, higher = more signal.
Assay [20] is described as follows: small-molecule microarray binders of probe aEGFR, primary screen, biochemical, biotinylated probe, 635/667 nm fluorescence (AID 1097).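 Also: probe is a biotinylated anti-EGFR antibody binding compounds printed on slides; score combines fluorescence near 667 nm and signal to noise of each spot.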 To be noted: higher = more signal.

Activity calls are given as the source filed them.

Sequence of Torsin-1A-interacting protein 2 (Homo sapiens) (Q8NFQ8 whole entry, looked up): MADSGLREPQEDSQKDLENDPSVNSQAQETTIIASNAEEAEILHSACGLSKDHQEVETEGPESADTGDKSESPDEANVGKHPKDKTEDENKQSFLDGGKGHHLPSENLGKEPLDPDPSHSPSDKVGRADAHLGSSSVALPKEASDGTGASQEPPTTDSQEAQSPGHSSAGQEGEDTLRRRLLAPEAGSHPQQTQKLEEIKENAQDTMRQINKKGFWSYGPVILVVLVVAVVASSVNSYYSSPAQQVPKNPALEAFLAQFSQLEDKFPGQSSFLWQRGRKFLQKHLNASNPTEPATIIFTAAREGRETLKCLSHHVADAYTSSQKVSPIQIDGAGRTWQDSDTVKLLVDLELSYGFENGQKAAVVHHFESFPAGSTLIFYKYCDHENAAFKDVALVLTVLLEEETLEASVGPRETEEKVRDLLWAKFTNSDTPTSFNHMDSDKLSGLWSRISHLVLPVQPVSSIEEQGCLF

For the compound `CC(CO)N1C(=O)[C@]2(C)C3C(=O)OCCC/C=C\[C@H]3OC23C=CCN(c2ccc(Cl)cc2)C(=O)[C@@H]13` (stereo not given in full), the composite z-score in assay [1] was -0.167; in assay [2], -0.258; in assay [3], -0.19; in assay [4], 0.0755; in assay [5], -0.27; in assay [6], -0.639. For the same compound, the composite z-score in assay [7] is 1.25; in assay [9], -0.456; in assay [10] it was -0.266; in assay [11] it was -1.06; in assay [15], -1.08; in assay [17] it was -0.152. For the same compound, the composite z-score in [18] was -0.554; in assay [19] it was -0.162; in [20] it was -0.165. The z-score in assay [8] is -0.906 (inactive); in assay [12], 0.0276 (inactive); in assay [13] it was -0.358 (inactive); in assay [14], -0.14 (inactive); in [16] it was 0.525 (inactive).

`CCCC=C(CCC)[C@@H](NC(=O)C(C)(C)C)c1ccc(C(=O)OC)cc1`: the composite z-score in assay [1] is 0.488; in [2], -0.495; in assay [3] it was 0.202; in assay [4], 0.0431; in assay [5], 1.45; in assay [6] it was 0.992. Also, the composite z-score in [7] is 0.883; in assay [9], 1.26; in [10], -0.115; in assay [11], 0.0225; in [15], 3.12; in assay [17] it was 0.498. The values for the composite z-score in [18], in assay [19] and in assay [20] were -0.383, 0.803 and -0.0023, respectively. The z-score was -4.15 (inactive) in assay [8]; 0.647 (inactive) in [12]; 1.51 (inactive) in assay [13]; 1.68 (inactive) in [14]; -0.447 (inactive) in assay [16].

For the compound `NC(=O)NCC#Cc1ccc2c(c1)[C@]1(C(=O)N2)[C@H](c2ccccc2OCCO)N2[C@H](c3ccccc3)[C@H](c3ccccc3)OC(=O)[C@H]2[C@@H]1C(=O)NC[C@H](O)c1ccccc1`, the composite z-score is -0.0058 in assay [1]; 1.37 in assay [2]; -0.085 in assay [3]; 0.262 in assay [4]; -0.667 in assay [5]; 0.319 in assay [6]. For the same compound, the composite z-score is -0.32 in [7]; -0.312 in [9]; -0.122 in assay [10]; 0.415 in assay [11]; 1.06 in [15]; 0.448 in assay [17]. The composite z-score in assay [18] was -0.0053; in assay [19], -0.112; in assay [20], -0.162. In addition, the z-score was -0.308 (inactive) in assay [8]; 1.5 (inactive) in assay [12]; 1.32 (inactive) in [13]; 3.89 (inactive) in assay [14]; 2.36 (inactive) in assay [16].

Regarding `C=CCN1C(=O)[C@]2(CCS(=O)(=O)c3ccccc3)N=C(c3ccc(OCCCO)cc3)O[C@@H]2c2ccccc21`, the composite z-score in assay [1] is -0.104; in assay [2], 0.264; in assay [3], 0.0109; in assay [4], 0.162; in assay [5], 0.84; in assay [6], 0.445. Besides, the composite z-score in assay [7] is 1.28; in [9], 0.454; in assay [10] it was -0.121; in assay [11], 1.54; in [15], 3.65; in assay [17] it was 0.0416. For the same compound, the figures for the composite z-score in assay [18], in [19] and in [20] were 1.49, 1.1 and 0.0574, respectively. The z-score in [8] was -1.9 (inactive); in assay [12], -0.523 (inactive); in assay [13] it was -1.16 (inactive); in [14] it was 2.46 (inactive); in assay [16], 0.624 (inactive).

Turning to `OCCCC1=CC(c2ccc(CN3CCCC3)cc2)N(Cc2cc3c(cc2Br)OCO3)CC1` (stereo not given), the composite z-score in assay [1] was 0.492; in assay [2], 0.52; in [3], -0.135; in assay [4], -0.373; in assay [5] it was -0.108; in assay [6], -0.384. The composite z-score in assay [7] is 0.748; in assay [9], 0.47; in [10], -0.0237; in [11], 0.233; in assay [15], -0.692; in assay [17], 0.112. For the same compound, the composite z-score in assay [18] is 0.386; in assay [19], -0.102; in assay [20], 0.0617. The z-score in assay [8] was -0.0594 (inactive); in assay [12], -2.55 (inactive); in [13], -1.35 (inactive); in assay [14], -0.705 (inactive); in assay [16], 0.497 (inactive).
